Data reported in the supplement of paper PMC6555819.

Key:
Assay in all cases: PBM binding z-score (relative to random genomic background probes); higher = stronger binding; sequences stand for … in GC…GCGATTGACAGCGTAGAATGAAGG
[1] = test system: RARb homodimer (NR concentration 270 nM)
Procedure, shortened: (§1)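 Custom Agilent 4×180K protein-binding microarrays carried double-stranded probes. Their 34-nt variable regions held direct-repeat seeds, single-nucleotide variants, half-site ablations and random human genomic background sequences. Arrays were incubated 1 h with ligand-free nuclear receptor dimers in PBS pH 7.4, 2% milk, 0.02% Triton X-100, 1 mM DTT, 0.2 mg/mL BSA and 0.4 mg/ml salmon testes DNA. Antibodies against each partner (one per run) detected binding, and scanned fluorescence was regression-normalized. Binding z-scores use random background probes as reference.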

[2] = test system: RARg:RXRa (NR concentration 270 nM, RXRa partner concentration 90 nM)
Procedure, shortened: as §1

[3] = test system: RARg homodimer (NR concentration 270 nM)
Procedure, shortened: as §1

[4] = test system: RXRa DBDmut IVT, anti-RXR (DBD mutation: RXRa K156A/R161A, NR concentration 90 nM)
Procedure, shortened: as §1

[5] = test system: RXRa homodimer (NR concentration 180 nM)
Procedure, shortened: as §1

[6] = test system: THRa:RXRa (NR concentration 90 nM, RXRa partner concentration 90 nM)
Procedure, shortened: as §1

[7] = test system: THRa homodimer (NR concentration 90 nM)
Procedure, shortened: as §1

[8] = test system: VDR homodimer (NR concentration 270 nM)
Procedure, shortened: as §1

Sequence	PBM binding z-score [1]	PBM binding z-score [2]	PBM binding z-score [3]	PBM binding z-score [4]	PBM binding z-score [5]	PBM binding z-score [6]	PBM binding z-score [7]	PBM binding z-score [8]
TAGCCTAGGTCATTCAGGGGCCAGTACAGAAAGC	3.28	5.87	4.35	1.94	2.7	3.4	0.784	1.56
TGAATGAGGTTGTAAGATCAGGGAACGTTGCAAA	-0.435	-0.0347	0.0621	-0.583	0.396	0.192	-0.364	-0.21
TCTAGTTGGTGAAAGGTCACACACTCGAAATGCG	4.86	6.24	5.72	1.95	7.42	3.97	2.01	2.58
CAAACTAGGTCAAGGTCAAAGCCGGTTTGTGCCA	5.03	6.1	6.74	2.67	5.67	4.39	3.5	3.55
TTATATAGGTAAATGCTAGGTGAAAGTCCGATCT	0.66	0.442	0.423	0.585	0.781	1.62	0.619	0.705
TCTAGTTGGTCAAAGGTCACCCACTCGAAATGCG	5.15	7.19	6.47	1.86	8.17	3.7	1.8	2.58
CTTTACGGGTCACGAGGTTATAGCACGACGAGCG	4.15	6.33	5.71	2.53	7.44	3.92	1.66	2.28
GCTTCTAGGTCAGGTTGGTCAGCTAACGGGTACG	2.86	2.88	3.68	0.783	1.08	2.47	1.63	0.679
AGAATGAGGTTAAGATCAGGGATACAGAATACAT	1.26	2.17	1.83	1.17	2.45	2.78	1.25	0.506
AAGACAGGGTCATCGTAGGCCAGAGTACGCACAG	3.6	5.67	5.54	3.14	6.69	4.37	1.12	3.34
CCTTCTGGGCCAAGGTCATTGATCAGTCAAAGCA	3.27	3.66	3.02	1.31	3.24	3.49	2.34	2.71
GCTATTTGTTGAAAGGGCAACCGAATGATTCTCG	2.2	1.01	1.26	1.28	0.98	0.638	0.181	0.657
CGATCTAGGTCAGAACAGGACAGTGAAGGATGAT	1.97	2.2	2.89	0.851	0.982	3.36	0.505	-0.107
ACAGACAGGTGAGTCAAGGTAACTCAGCTGGACG	0.0236	0.322	0.586	-0.585	0.518	3.73	0.299	-0.203
CGTCCAAGGTCATAGGAGATCAGTGAAGACAGAT	3.65	5.88	6.14	4.11	6.2	3.82	2.46	3.14
ATCTCTAGGTAAGACTCAGTTCAGGGAAGAACGC	0.949	0.767	0.451	0.408	0.569	1.12	0.955	1.72
CTCGAAAGGTCGGTTGAGGCGAGTATACGGATAA	1.33	2.36	2.23	0.644	1.72	4.02	-0.501	-0.121
TGAATGAGGTTAAAGATCAGGGAACGTGGCGTCG	0.677	2.23	1.12	1.61	3.81	2.5	0.44	0.484
CCAGACAGGTGAAAGGTTACTCAGTCTGGTACGC	1.91	3.02	1.52	0.385	4.22	1.72	0.13	0.149
TTACCAAGGTGGAAGGTCGTTGATGCACGCCTTG	0.907	0.595	0.158	-0.443	1.43	0.674	-0.0203	0.895
TCTCGGAGGACGCGAAGGTCAGAGCTTTCCAGAG	3.03	2.26	2.1	0.401	1.67	1.84	0.0235	0.488
TAGAGTAGGTTACCAATGGGGCATTCAGCTTTCT	1.09	1.76	1.12	0.201	0.73	0.389	-0.222	-0.0971
CCGACTGGGGCAGAAAGGTTACCCTACCATCCGG	2.2	1.35	0.99	-0.847	1.43	1.07	-0.0158	-0.359
GCATATAGGTAATACACGGTGAAAGTCCGATTGT	0.0641	0.309	0.397	0.18	0.407	1.23	-0.424	0.0175
CAAACTAGGTCAAGAAGTCAAAGTCCGCTTCCCG	3.2	4.44	4.23	1.32	2.97	2.65	0.74	0.478
CGTCCAAGGTCAGAGAGGCCAGTGAATGCCGAGT	4.08	4.46	5.6	2.66	3.4	3.28	1.86	2.3
CCTTACGGGTCACGAGGTTATATCACGACGAGCG	3.93	6.16	5.48	1.94	7.11	3.77	1.34	2.09
GATACAGGGTCAGCTAGAGGCCAGAATATGGAAA	3.01	6.5	4.78	1.32	4.12	3.04	0.498	1
